# Out of some 290,000 compounds screened, about 3,300 (1.1%) were called active. The full list was thinned out, with actives kept by preference. A number with no mark means an inactive call. No stated cut-off is given here; in the data, active means binding response below about 67% or above about 130%; inconclusive means no clear call, values can overlap the other calls; inactive means in between.
# Target: Mitogen-activated protein kinase kinase kinase 2 (Homo sapiens) (UniProt Q9Y2U5)
# Test: modulators of MEK5 binding to wildtype MEKK2, primary screen, biochemical, multiplex bead flow cytometry, Alexa488-MEK5 (AID 1531)
# Conditions: Alexa488-MEK5 binding to MEKK2 WT, at 10 µM, actives lie on both sides
row,Structure (SMILES),binding response (% of control)
1,O=C(CN1C(=O)S/C(=C\c2ccccc2Cl)C1=O)NC1C=CS(=O)(=O)C1 (configuration not stated),101%
2,CCOc1cc(/C=C/c2nc3ccccc3c(=O)[nH]2)cc(Br)c1OC,98%
3,CCC1CCCCN1CCCNC(=O)Cn1nc(-c2ccccc2)ccc1=O (configuration not stated),108%
4,COc1cc(OC)c2ccc(=O)oc2c1C(CCN1CCN(c2ccccc2)CC1)c1ccc2c(c1)OCO2 (configuration not stated),110%
5,CCOc1ccccc1-c1cc(C(=O)N/N=C(\C)c2cccnc2)c2ccccc2n1,92%
6,Cc1noc(C)c1C(=O)OCC(=O)/C=C1\N(C)c2ccccc2C1(C)C,96%
7,Cc1ccc(-n2ncc(C(=O)NC3CC3)c2C2CCN(C(=O)OC(C)(C)C)CC2)c(C)c1,96%
8,Cc1c(NC(=O)Nc2cccc([N+](=O)[O-])c2)c(=O)n(-c2ccccc2)n1C,103%
9,COc1ccc(N2CCN(C3CCCCC3NS(=O)(=O)c3ccccc3)CC2)cc1 (configuration not stated),105%
10,CC1(C)C2CC[C@]3(C)C(CC=C4[C@@H]5C[C@@](C)(CO)CC[C@]5(C(=O)O)CC[C@]43C)[C@@]2(C)CC[C@@H]1O (some centres not stated),105%
11,CN(C)CCCN(C(=O)c1ccc(S(=O)(=O)N2CCCc3ccccc32)cc1)c1nc2ccc(F)cc2s1,232% (active)
12,Cc1nc2sccn2c(=O)c1S(=O)(=O)NCCc1ccccc1,99%
13,OC(COc1cccc2ccccc12)CN1CCN(c2ccccn2)CC1 (configuration not stated),105%
14,CCN(CC)CCCNC(=O)c1ccc2c(=O)n(Cc3ccc4c(c3)OCO4)c(=S)[nH]c2c1,144% (active)
15,COC(=O)C(C)NC(=O)COc1ccc2ccccc2c1 (configuration not stated),95%
16,COc1ccc(NC2CCCN(C(=O)c3ccncc3)C2)cc1 (configuration not stated),97%
17,O=C(Nc1ccc(C(=O)N2CCOCC2)cc1)Nc1cccc(C(F)(F)F)c1,102%
18,Fc1ccc(-c2ccc(CNCc3ccccn3)o2)cc1Cl,140% (active)
19,O=C(Cn1cnc2ccccc21)Nc1ccccc1-c1ccccc1,115%
20,CCCn1c(=N)n(CC(=O)c2ccc(Cl)c(Cl)c2)c2ccccc21,139% (active)
21,C=C1CCN([C@@H](Cc2ccccc2)C(=O)N2CCOCC2)S(=O)(=O)c2ccccc21,107%
22,COc1cccc2sc(N(CCCN(C)C)C(=O)CCS(=O)(=O)c3ccccc3)nc12,105%
23,O=C(NCCCN1CCCC1=O)C(=O)NCC1OCCN1S(=O)(=O)c1ccc(Br)cc1 (configuration not stated),103%
24,CCCN1CCN(C(=O)CCCNC(=O)c2ccc(Cl)cc2)CC1,100%

row,Structure (SMILES),binding response (% of control)
1,COc1ccc(NC(=O)C/C(C)=N/NC(=O)c2cnccn2)cc1Cl,96%
2,COC(=O)C1=C[C@@H](C(=O)OC)[C@@H]2C3=C(C(=O)[C@]2(C)NC(=O)c2ccccc2)[C@H](C)n2c(=O)n(C)c(=O)n2[C@@H]3C1,102%
3,Cc1nc(-c2ccc(Cl)cc2)sc1C1(C)CC(c2ccc(Br)cc2)=NO1 (configuration not stated),95%
4,Cc1ccccc1NC(=O)NCC1CCN(Cc2cccc(Cl)c2)CC1,104%
5,Cc1c(CCOC(=O)CC23CC4CC(CC(C)(C4)C2)C3)sc[n+]1Cc1ccc([N+](=O)[O-])cc1,172% (active)
6,CCN1/C(=C\c2ccc3ccccc3[n+]2CC)Sc2cc(C)ccc21,20% [inhibitor] (active)
7,Cc1ccc(C(C)C)cc1OCC(=O)Nc1ccccc1N1CCCC1,100%
8,C#CCOc1ccc(/C=C2/C(=O)ON=C2C)cc1OCC,107%
9,Cc1cccc(-c2nc3ccc(C(=O)NCCN4CCN(C)CC4)cc3nc2-c2cccc(C)c2)c1,156% (active)
10,O=[N+]([O-])c1ccc(N=Cc2c(O)ccc3ccccc23)cc1,95%
11,O=C(NCCCN1CCCCCC1)C1CC(=O)N(C2CCCC2)C1 (configuration not stated),162% (active)
12,O=C(Cc1cccs1)Nc1cccc(-c2nc3ccccc3[nH]2)c1,95%
13,N=c1c2c(-c3ccccc3)c(-c3ccccc3)n(Cc3ccccc3)c2ncn1CCCO,155% (active)
14,CN1CCN(CCNC(=O)Nc2ccc([N+](=O)[O-])cc2)CC1,105%
15,O=C(NC1CCN(Cc2ccccc2)CC1)c1cc(Br)c(Br)[nH]1,140% (active)
16,Cc1cc(C)cc(OCC(=O)NCc2cc(C)nc3ccccc23)c1,103%
17,Cc1cc(-c2csc(N)n2)c(C)n1Cc1ccccc1,89%
18,CCOC(=O)Cc1csc(NC(=O)CSc2ccc(Br)cc2)n1,109%
19,O=C1/C(=C\c2cccnc2)CN(Cc2ccccc2)C/C1=C\c1cccnc1,119%
20,CCCc1cc(=O)[nH]c(SCC(=O)N2C(C)CCCC2C)n1 (configuration not stated),113%
21,Cc1nc(-c2ccccc2)sc1C1(C)CC(c2cccnc2)=NO1 (configuration not stated),101%
22,CC(=O)c1cc(CN2CCC(C(=O)Nc3cccc(-c4cscn4)c3)CC2)cs1,116%
23,COc1cc(C2C3=C(CCCC3=O)OC3=C2C(=O)CCC3)ccc1OCC(=O)Nc1ccccc1,96%

# Source: PubChem BioAssay AID1531 (NMMLSC, 2009)
